Source: PubChem
The full list was thinned out, with hits kept by preference.
KDM5B inhibitor: KDM5B demethylase inhibition. Q9UGL1. KDM5B demethylase, FDH-coupled NADH fluorescence (FDH is formaldehyde dehydrogenase). AID 1347165. hit rate 2.6% among 220,000. Potency, µM (doses to about 57.7 µM), usual class: inhibitors; active means well fitted inhibition curve with a large enough effect; further: 0% is about no effect; nearly all actives have a fitted effect of over 70% in size
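KDM5BΔAP (200 nM final) in 50 mM HEPES pH 7.5, 0.01% Tween-20 was preincubated 10 min at RT with compound over a concentration range. Substrate mix (H3K4me3 12.5 µM, α-KG 25 µM, Fe²⁺, ascorbate, NAD⁺, FDH) was added, and NADH fluorescence change over 30 min gave dose-response curves.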
Numbers without * were called inactive; i = inactive. Potency means the concentration at half of the fitted maximal effect.

SMILES	KDM5B inhibitor
O=c1cc(N2CCOCC2)oc2c(-c3cccnc3)nccc12	39.8µM*
C[C@@]1(O)CCN(Cc2ccc3c4c(cccc24)C(=O)OC3)C[C@@H]1O	28.2µM*
O=C1NC2(CCCN(C(=O)c3ccccn3)C2)Oc2ccccc21 (configuration not stated)	i
Fc1cc(COc2ccc(-c3nnco3)cc2)c2ncccc2c1	i
OC(c1ccccc1)c1cc2n(n1)CCN(Cc1cncn1C1CC1)C2 (configuration not stated)	i
COc1cc(C(=O)N(c2cc(C)cc(C)c2)C2C=CS(=O)(=O)C2)cc(OC)c1OC (configuration not stated)	i
COc1ccc(-c2ccnc3nc(CCc4ccccc4)nn23)c(F)c1	28.2µM*
CN1CCN(c2ccc3ncn(-c4cccnc4)c(=O)c3n2)CC1	35.5µM*
CC(C)C(=O)Nc1ccc(C2(C(=O)N3CCCC3)CCCCC2)cc1	i
Cc1ncc(CC(=O)N2CCCC(C)(Cc3ccc4c(c3)OCO4)C2)c(=O)[nH]1 (configuration not stated)	i
COc1ccc(S(=O)(=O)Nc2c(N3CCCC3)c3ccccc3oc2=O)cc1Cl	i
Cc1cc(C)c(OCC(=O)Nc2ccccc2N2CCCC2=O)c(C)c1	i
COC[C@@H]1CN(S(=O)(=O)c2ccccc2C)C[C@H]1c1nc(C)no1	i
Cc1cc(-c2csc(NC3CC3)n2)c(C)n1-c1c(C)n(C)n(-c2ccccc2)c1=O	i
COc1cc(NC(=O)c2ccc3c(c2)NC(=O)CS3)cc(OC)c1	i
CCn1ccc(C(=O)N2CCC3(CC2)c2[nH]c4ccccc4c2CCN3C)n1	28.2µM*
Cc1cc(C)cc(C(=O)NCCn2nc(-c3ccc(F)cc3)ccc2=O)c1	i
Cc1ccc2oc(C(=O)O)c(C)c2c1	i
CC(C)(C)c1ccc(C(=O)N2CCCC2)s1	i
Cc1cc(CN2C[C@@H](CO)[C@H](NC(=O)C3CC3)C2)n(C)n1	i
Cc1csc(NC(=O)CCc2ncc(-c3c(F)cccc3F)o2)n1	i
CCn1nccc1-c1nc(-c2nnn3c2COC(c2ccc(C)cc2)C3)no1 (configuration not stated)	i
O=C(NCc1nnc2cc(-c3nc(C4CC4)no3)ccn12)C1CC1	i
O=C(NCc1nnc2c(-c3nc(C4CC4)no3)cccn12)c1cc(F)ccc1F	28.2µM*
CCN1C(=O)C2(CCN(S(=O)(=O)c3ccc(C)c(F)c3)CC2)c2ccccc21	i
SMILES	KDM5B inhibitor
CC(C)c1noc([C@@H]2C[C@H](NS(=O)(=O)c3ccc(F)cc3)CN2C)n1	i
CN(CCNC(=O)c1cccnc1N1CC2CC(C1)[C@H]1CCCC(=O)N1C2)C1CCCCC1 (some centres not stated)	31.6µM*
CC1CC1C(=O)NC1CCC(c2ccccc2)CC1 (configuration not stated)	i
ClC(/C=N/N1CCN(Cc2ccc(Cl)cc2)CC1)=C/c1ccccc1	i
O=C(c1ccccc1)N1CCN(C(=O)c2nnn3c2COC(c2ccccc2)C3)CC1 (configuration not stated)	i
O=C(O)c1ccc(CN2Cc3[nH]cnc3C[C@H]2c2nc(-c3ccc(F)c(Cl)c3)no2)cc1	25.1µM*
COc1cc(SC)ccc1C(=O)N[C@H]1CCN2C(=O)[C@@H](CC(=O)O)NC(=O)[C@@H]2C1	i
c1coc(C(CNC2CCCC2)N2CCCC2)c1 (configuration not stated)	i
CN(C)C[C@@H]1CN(C2CCOCC2)C[C@H]1NC(=O)c1cccc(Cl)c1	i
COc1cccc(Cn2c(NCC(C)O)nc3c2c(=O)n(C)c(=O)n3C)c1 (configuration not stated)	i
COc1ccc(OC(=O)c2cnccn2)cc1	i
CCN(C(=O)CC1COc2ccc(C(=O)N(C)C)cc2N1C)C1CC1 (configuration not stated)	i
O=C(NCCCNC(=O)c1ccc(Cl)cc1Cl)c1nc2ccccc2c(=O)[nH]1	i
COc1ccccc1CC(=O)N[C@@H]1CN(c2ncccn2)C[C@H]1CN(C)C	22.4µM*
Cn1nnnc1C1CCCN(C(=O)CCC2CCCC2)C1 (configuration not stated)	i
C/C=C/C(=O)OC(C)C(=O)Nc1ccccc1SC (configuration not stated)	i
CN(C)c1ncc(C(=O)NCc2ccc(Cl)cc2)cn1	i
CN1C(=O)C(c2ccccc2)CC12CCN(C(=O)CN1CCCC1)CC2 (configuration not stated)	25.1µM*
COc1ccccc1NC(=O)Nc1nc(CC(=O)NCCC(C)C)cs1	i
O=C(CSc1nc2ncccc2[nH]1)NC1CCCCC1	i
O=C(Cc1ccc(F)cc1)N1CCN(c2nc3ncccc3o2)CC1	i
Cn1ccc2c(C(=O)NCCC(N)=O)nc(-c3ccccc3C(F)(F)F)cc21	i
COc1ccccc1-c1nc2nccc(-c3ccncc3)n2n1	i
CN1CCC(NC[C@H]2O[C@H](Cc3cc(-c4ccc(F)cc4)on3)CC[C@@H]2O)CC1	i
Cc1[nH]cnc1CN1CCc2nc(C(=O)Nc3cccc(C(F)(F)F)c3)oc2CC1	i
CCCOCCCNC(=O)c1c(C)noc1-c1cccc(F)c1	i
